Where “and” joins values, the source holds several entries; their conditions need not be identical. Equal entries are not always repeated. Results filed as inconclusive are left out.

This assay is described as follows: qHTS Assay for Lipid Storage Modulators (AID 1519). The following applies: Drosophila S3 cells, BODIPY lipid droplet/cell ratio, laser cytometry; measured here: cell count channel max response; cells loaded with oleic acid. In outline:
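Cells seeded at 5,000 per well were treated with compounds over a concentration series and loaded with oleic acid (400 uM, as added). Lipid droplet fluorescence (488 nm excitation, 500-530 nm channel) was read by laser-scanning cytometry and normalized to 20 uM Triacsin C.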
Turning to `CN1CCC[C@H]1c1cccnc1`, the max response was 8.37% and -8.82%.
In the case of `Ic1ccc(N2CCN(Cc3c[nH]c4ncccc34)CC2)cc1` it was -23.2%.
Turning to `CC1(C)CCC=[N+]1[O-]`, the max response was -28.1%.
For `COc1cccc(C(=O)NCCN2CCN(c3ccc(Cl)cc3)CC2)c1` the value was -16.3%; for `NCCCCC(=O)O`, -8.72% and -47.7%; for `N.N.O=C(O)C1(C(=O)O)CCC1.[Pt]`, 15.2% and -33.4%.
In the case of `N=C(N)N`, the max response amounted to 15.8%.
In the case of `O=C(/C=C/c1ccc(O)cc1)c1ccc(O)cc1O` it was 1.72% and 46.2%.
In the case of `COc1cccc(OC)c1OCCNCC1COc2ccccc2O1` (stereo not given) it was 10.2% and -61.3%; in that of `Nc1ccc(C(=O)O)c(O)c1`, 19.5%.
For `O=C(O)CNC(=O)C(CS)Cc1ccccc1` (stereo not given) the value was -2.09%; for `CN(C)CCC(c1ccc(Cl)cc1)c1ccccn1` (stereo not given), 45.4%; for `CN1CCc2cc(O)c(O)cc2C(c2ccccc2)C1` (stereo not given), 31.9%.
Regarding `C=CC(N)CCC(=O)O` (stereo not given), the max response worked out at 13.5%.
In the case of `Oc1ccc(C2CNCc3sccc32)cc1O` (stereo not given) it was 25.9%.
In the case of `CCCCCCCCCCCCCCCCCC(=O)NCC(COP(=O)([O-])OCC[N+](C)(C)C)OCC` (stereo not given) it was 15.1%; in that of `CN(C)c1nc(N)c(C(=O)N=C(N)N)nc1Cl`, -30.3%.
As for `OCC1O[C@H](O)C(Cl)C(O)C1O` (stereo not given in full), the max response is -14.2%.
For `CN1[C@@H](CC(=O)c2ccccc2)CCC[C@H]1C[C@H](O)c1ccccc1`, the max response stood at 24.6%.
For the compound `Cc1ccc(C(=O)O[C@H](C(=O)O)[C@@H](OC(=O)c2ccc(C)cc2)C(=O)O)cc1` (tested in a mixture with another compound), the max response amounted to 35.2%.

(Values after PubChem BioAssay (NCATS).)
